We go through four compounds from PubChem BioAssay (NCATS).

Molecules are shown by their SMILES. Several values for one entry are separate records, joined by “and”; a condition that tells them apart may be missing. Equal values may be shown once. Inconclusive results are not listed. Activity calls are given as the source filed them. Unless noted, calls come from the whole dose curve.

Experiment [1] can be described thus: qHTS for Inhibitors of the Functional Ribonucleoprotein Complex (vRNP) of Lassa (LASV) Arenavirus: LASV Primary Screen - GLuc reporter signal (AID 1347082; calls by dose curve; tested in HEK293 reporter line; note: % is set by controls: 0 for no effect and ±100 for the full control effect; nearly all actives have a fitted effect of over 60% in size).
Experiment [2] can be described thus: qHTS for Inhibitors of the Functional Ribonucleoprotein Complex (vRNP) of Lassa (LASV) Arenavirus: Viability assay - alamar blue signal for LASV Primary Screen (AID 1347083; calls by dose curve; tested in HEK293 reporter line; note: % is set by controls: 0 for no effect and ±100 for the full control effect; nearly all actives have a fitted effect of over 80% in size).
Experiment [3] is described as follows: qHTS for Inhibitors of the Functional Ribonucleoprotein Complex (vRNP) of Lymphocytic Choriomeningitis Arenaviruses (LCMV): Viability assay - alamar blue signal for LCMV Primary Screen (AID 1347085; calls by dose curve; tested in HEK293 reporter line; note: % is set by controls: 0 for no effect and ±100 for the full control effect; nearly all actives have a fitted effect of over 80% in size). In general terms: Quantitative high-throughput screening tests each substance at several concentrations.
For experiment [4], the target named is Nucleoprotein (Lymphocytic choriomeningitis virus (strain Armstrong)) (UniProt P09992). In words: qHTS for Inhibitors of the Functional Ribonucleoprotein Complex (vRNP) of Lymphocytic Choriomeningitis Arenaviruses (LCMV): LCMV Primary Screen - GLuc reporter signal (AID 1347086). Note: % is set by controls: 0 for no effect and ±100 for the full control effect; nearly all actives have a fitted effect of over 70% in size.
Experiment [5] in a line: AP1 Signaling Pathway (AID 357; active = well fitted curve in either direction with a large enough effect, not every such curve was filed as active;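 note: ME-180 reporter cells stimulated with EGF at its EC50 level; % is set by controls: 0 for no effect and ±100 for the full control effect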). Summed up: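 A ratiometric CCF4 readout (405 nm excitation; 460 and 530 nm emission) quantified AP-1-driven beta-lactamase in ME-180 cells after 5 h with compound and EC50 EGF; AC50 values were derived for activators and inhibitors.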
Experiment [6] can be described thus: NFAT Signaling Pathway (AID 444; active = well fitted curve in either direction with a large enough effect, not every such curve was filed as active;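 note: carbachol stimulus at about its EC50 of 1 µM final; % is set by controls: 0 for no effect and ±100 for the full control effect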). Conditions: Jurkat NFAT-bla M1, carbachol, beta-lactamase ratio, 5 h; at 17.2 µM (top of the series). A digest of the protocol:
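Read-out: CCF4 FRET ratio (460 nm/530 nm) after 1 h RT dye loading, used for %activity and AC50 from titration series. Cells: Jurkat NFAT-β-lactamase/M1 line, treated with compound plus 1 uM carbachol for 5 h, 37 °C.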

The nature of experiment [7]: Stat Signaling Pathway (AID 446; active = well fitted curve in either direction with a large enough effect, not every such curve was filed as active;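 note: ME-180 cervical cancer cells given 40 pM IL-6 alongside compound; SIE-controlled beta-lactamase reporter measured as 460/530 nm FRET emission ratio; % is set by controls: 0 for no effect and ±100 for the full control effect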). A digest of the protocol: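 ME-180 SIE-bla cells; overnight plating; cpd + IL-6 40 pM, 5 h, 37 C; LiveBLAzer 2.5 h RT; 460/530 nm emission ratio. Normalized to 300 pM IL-6 and 125 nM JAK inhibitor controls.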
The target of experiment [8] is Glucocorticoid receptor (Homo sapiens) (UniProt P04150). The experiment can be described thus: GR-GFP Redistribution (AID 450;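 active = compounds whose dose series gives a full or clear partial fitted curve of increased nuclear translocation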; note: potency is the fitted concentration of half-maximal effect). Conditions: U2OS GR-GFP nuclear translocation, laser cytometry, 2 h.
The target is the same in experiment [9]. The experiment can be described thus: GR-EFC Redistribution (AID 451). Note: potency is the fitted concentration of half-maximal effect. Conditions: CHO-K1 GR-EFC translocation, beta-gal luminescence, 2 h. Summed up: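 Translocation of GR-ED fusion to nuclear EA restores b-gal, read by luminescence after 1 h room-temperature detection. Engineered CHO-K1 biosensor cells, 1,000/well, exposed 2 h at 37 C to titrations up to 46 uM final.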

The target in experiment [10] is Mitogen-activated protein kinase 10 (Mus musculus) (UniProt Q61831). The experiment can be described thus: JNK3 AlphaScreen Assay (AID 530; active = well fitted curve in either direction with a large enough effect, not every such curve was filed as active;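 note: kinase came from lysate of stimulated human HepG2 cells; signal reports phosphorylation of biotinylated GST-cJun 1-79 at Ser73 with 10 µM ATP; % is set by controls: 0 for no effect and ±100 for the full control effect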). A digest of the protocol: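 Compound titrations were preincubated 15 minutes at room temperature with substrate, antibody and pre-activated JNK3-containing HepG2 lysate. Reactions were started with 10 uM ATP and stopped with EDTA-containing bead buffer for AlphaScreen detection.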
A general note: In Alpha technology, singlet oxygen from a donor bead excites a nearby acceptor bead.

Experiment [11] deals with 3',5'-cyclic-AMP phosphodiesterase 4B (Homo sapiens) (UniProt Q07343). The experiment can be described thus: qHTS Assay for Inhibitors of PDE-IV (AID 607; active = well fitted activation curve with a large enough effect in the main read-out, with a control signal flat, not every such curve was filed as active; note: % of control where 0% means no effect). Summed up:
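ACTOne HEK293 cells carry a modified cAMP-gated CNG channel and express endogenous PDE4; plated 1000 cells/well, compounds up to 22.9 uM final. Membrane-potential dye fluorescence (ex 535/em 590) was read; parental cells received 10 uM forskolin + 100 uM RO 20-1724.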

Experiment [12] addresses Cytochrome P450 2C19 (Homo sapiens) (UniProt P33261). The experiment can be described thus: qHTS Assay for Inhibitors and Substrates of Cytochrome P450 2C19 (AID 899; active = well fitted curve in the direction sought with a large enough effect; an effect the other way counts as inactive or inconclusive; note: potency is the fitted concentration of half-maximal effect; nearly all actives have a fitted effect of over 60% in size). Summed up: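 5nM enzyme + 10uM Luciferin-H EGE (=KM), 50mM KPO4; cpd pin-transferred, 10 min 37C; NADPH regen, 60 min 37C; stopped w/ luciferin detection reagent, 20 min; luminescence. Normalized to 57uM ketoconazole (AC100).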

The nature of experiment [13]: qHTS Assay for Lipid Storage Modulators (AID 1519). Conditions: Drosophila S3 cells, BODIPY lipid droplet/cell ratio, laser cytometry, cells loaded with oleic acid. Summed up:
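Cells seeded at 5,000 per well were treated with compounds over a concentration series and loaded with oleic acid (400 uM, as added). Lipid droplet fluorescence (488 nm excitation, 500-530 nm channel) was read by laser-scanning cytometry and normalized to 20 uM Triacsin C.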

The target of experiment [14] is Ubiquitin carboxyl-terminal hydrolase 1 (Homo sapiens) (UniProt O94782). The experiment can be described thus: Inhibitors of USP1/UAF1: Pilot qHTS (AID 504865; active = well fitted curve in the direction sought with a large enough effect; an effect the other way counts as inactive or inconclusive;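 note: rhodamine fluorescence freed from ubiquitin-rhodamine substrate followed over time; top concentration of the series differs between compounds; % is set by controls: 0 for no effect and ±100 for the full control effect; nearly all actives have a fitted effect of over 35% in size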). A digest of the protocol: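 Deubiquitinase activity followed as kinetic rhodamine fluorescence release from 150 nM Ub-Rho. 1 nM USP1/UAF1 with compound, after 15 min room-temperature preincubation, in HEPES pH 7.8 buffer containing TCEP, EDTA, BSA and Tween-20.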

Experiment [15] concerns the target DNA dC->dU-editing enzyme APOBEC-3G (Homo sapiens) (UniProt Q9HC16). In words: qHTS for inhibitors of Vif-A3G interactions: Validation (AID 588379; active = well fitted curve in the direction sought with a large enough effect; an effect the other way counts as inactive or inconclusive; note: 0% is about no effect). Summed up: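 HeLa cells stably expressing Vif and A3G-eYFP, 700 cells/well, incubated overnight at 37 deg C, then exposed to compound overnight at 37 deg C. Inhibition of Vif-mediated degradation read as increased yellow fluorescence (Ex 488/Em 500-530) by laser-scanning cytometry.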

Chain of Nucleoprotein (Lymphocytic choriomeningitis virus (strain Armstrong)) (P09992 whole entry, looked up): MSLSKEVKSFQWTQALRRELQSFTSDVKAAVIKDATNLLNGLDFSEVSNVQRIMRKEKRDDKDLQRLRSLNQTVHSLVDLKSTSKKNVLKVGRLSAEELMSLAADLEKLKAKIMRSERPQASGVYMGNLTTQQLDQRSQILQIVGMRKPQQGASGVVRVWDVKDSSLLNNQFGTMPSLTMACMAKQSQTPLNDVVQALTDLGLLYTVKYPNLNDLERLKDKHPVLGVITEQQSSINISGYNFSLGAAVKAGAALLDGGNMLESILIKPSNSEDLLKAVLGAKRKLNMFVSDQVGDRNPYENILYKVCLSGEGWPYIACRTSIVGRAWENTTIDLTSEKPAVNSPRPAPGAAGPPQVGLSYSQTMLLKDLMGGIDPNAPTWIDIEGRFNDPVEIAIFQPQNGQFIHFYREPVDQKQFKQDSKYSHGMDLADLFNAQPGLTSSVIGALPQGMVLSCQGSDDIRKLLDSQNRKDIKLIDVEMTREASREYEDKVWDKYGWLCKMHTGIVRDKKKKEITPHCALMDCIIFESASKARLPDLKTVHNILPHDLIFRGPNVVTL
Chain of Glucocorticoid receptor (Homo sapiens) (P04150 whole entry, looked up, the tested form may be a part): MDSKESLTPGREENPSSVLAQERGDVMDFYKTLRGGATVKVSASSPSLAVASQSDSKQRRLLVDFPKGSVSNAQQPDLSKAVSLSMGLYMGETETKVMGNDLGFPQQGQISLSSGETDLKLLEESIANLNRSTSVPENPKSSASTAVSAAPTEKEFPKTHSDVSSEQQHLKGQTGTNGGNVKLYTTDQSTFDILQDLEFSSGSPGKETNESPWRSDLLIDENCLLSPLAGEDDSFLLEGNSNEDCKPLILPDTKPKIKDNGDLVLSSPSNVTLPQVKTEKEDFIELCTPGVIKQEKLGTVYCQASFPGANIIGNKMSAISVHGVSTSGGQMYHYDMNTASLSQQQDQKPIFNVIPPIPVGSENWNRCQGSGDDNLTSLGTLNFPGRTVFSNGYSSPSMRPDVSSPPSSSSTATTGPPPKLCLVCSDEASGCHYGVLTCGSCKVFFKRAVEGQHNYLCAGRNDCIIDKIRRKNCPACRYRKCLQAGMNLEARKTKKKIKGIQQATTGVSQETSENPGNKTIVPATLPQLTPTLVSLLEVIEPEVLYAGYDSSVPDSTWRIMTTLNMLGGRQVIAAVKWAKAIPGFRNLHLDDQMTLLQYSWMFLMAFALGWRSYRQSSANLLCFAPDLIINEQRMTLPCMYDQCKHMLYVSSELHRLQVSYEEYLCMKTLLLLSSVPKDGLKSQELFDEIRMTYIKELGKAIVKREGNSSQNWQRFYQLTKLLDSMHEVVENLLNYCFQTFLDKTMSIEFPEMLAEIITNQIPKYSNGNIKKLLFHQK
Chain of 3',5'-cyclic-AMP phosphodiesterase 4B (Homo sapiens) (Q07343 whole entry, looked up): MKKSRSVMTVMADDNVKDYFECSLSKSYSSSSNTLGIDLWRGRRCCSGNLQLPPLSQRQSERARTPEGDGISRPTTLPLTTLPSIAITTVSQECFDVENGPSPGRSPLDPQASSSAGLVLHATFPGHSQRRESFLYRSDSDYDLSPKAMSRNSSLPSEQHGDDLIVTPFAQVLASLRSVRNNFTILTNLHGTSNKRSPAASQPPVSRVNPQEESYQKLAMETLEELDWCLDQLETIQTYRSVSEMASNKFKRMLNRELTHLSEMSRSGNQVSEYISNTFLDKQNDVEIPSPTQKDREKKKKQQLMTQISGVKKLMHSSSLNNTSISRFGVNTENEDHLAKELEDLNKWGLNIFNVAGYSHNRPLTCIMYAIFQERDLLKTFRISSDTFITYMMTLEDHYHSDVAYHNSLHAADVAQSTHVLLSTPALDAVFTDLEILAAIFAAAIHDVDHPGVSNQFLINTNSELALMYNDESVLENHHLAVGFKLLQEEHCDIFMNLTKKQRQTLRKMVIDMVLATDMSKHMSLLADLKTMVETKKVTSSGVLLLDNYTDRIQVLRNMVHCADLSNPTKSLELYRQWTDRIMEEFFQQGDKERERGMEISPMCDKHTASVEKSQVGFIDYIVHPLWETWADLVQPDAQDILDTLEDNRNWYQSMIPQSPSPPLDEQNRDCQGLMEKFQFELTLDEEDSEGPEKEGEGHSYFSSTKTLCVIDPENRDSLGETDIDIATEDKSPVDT
Chain of Ubiquitin carboxyl-terminal hydrolase 1 (Homo sapiens) (O94782 whole entry, looked up): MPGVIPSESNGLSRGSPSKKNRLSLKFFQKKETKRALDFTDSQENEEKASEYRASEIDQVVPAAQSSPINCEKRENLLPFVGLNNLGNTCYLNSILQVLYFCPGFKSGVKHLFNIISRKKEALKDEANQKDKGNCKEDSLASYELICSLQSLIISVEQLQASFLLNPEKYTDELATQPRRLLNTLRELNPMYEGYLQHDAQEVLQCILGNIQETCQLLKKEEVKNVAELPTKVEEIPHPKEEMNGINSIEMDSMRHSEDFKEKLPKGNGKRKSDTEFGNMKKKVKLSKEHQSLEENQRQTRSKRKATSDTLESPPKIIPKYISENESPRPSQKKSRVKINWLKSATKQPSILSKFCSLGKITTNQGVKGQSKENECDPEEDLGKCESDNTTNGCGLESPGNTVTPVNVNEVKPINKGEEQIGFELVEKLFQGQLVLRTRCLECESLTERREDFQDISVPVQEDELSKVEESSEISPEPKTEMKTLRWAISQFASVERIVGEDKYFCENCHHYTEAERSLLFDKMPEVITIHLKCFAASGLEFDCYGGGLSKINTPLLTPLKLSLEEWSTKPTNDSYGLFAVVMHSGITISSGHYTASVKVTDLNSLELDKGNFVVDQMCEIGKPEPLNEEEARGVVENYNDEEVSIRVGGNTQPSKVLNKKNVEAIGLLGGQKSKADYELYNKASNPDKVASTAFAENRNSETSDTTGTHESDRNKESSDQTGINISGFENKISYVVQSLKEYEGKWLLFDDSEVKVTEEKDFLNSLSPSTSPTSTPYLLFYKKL
Chain of DNA dC->dU-editing enzyme APOBEC-3G (Homo sapiens) (Q9HC16 whole entry, looked up): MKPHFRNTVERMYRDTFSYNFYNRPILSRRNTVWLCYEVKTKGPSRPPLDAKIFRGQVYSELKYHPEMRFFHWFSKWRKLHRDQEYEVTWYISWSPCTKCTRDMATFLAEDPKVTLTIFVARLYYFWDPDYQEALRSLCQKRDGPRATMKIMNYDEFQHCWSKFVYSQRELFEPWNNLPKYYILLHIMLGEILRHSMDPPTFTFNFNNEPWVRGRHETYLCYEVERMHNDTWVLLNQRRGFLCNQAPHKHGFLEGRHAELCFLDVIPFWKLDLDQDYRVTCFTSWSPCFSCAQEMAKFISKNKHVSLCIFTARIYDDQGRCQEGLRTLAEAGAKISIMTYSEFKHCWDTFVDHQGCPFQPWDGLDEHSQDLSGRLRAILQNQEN
Chain of Cytochrome P450 2C19 (Homo sapiens) (P33261 whole entry, looked up): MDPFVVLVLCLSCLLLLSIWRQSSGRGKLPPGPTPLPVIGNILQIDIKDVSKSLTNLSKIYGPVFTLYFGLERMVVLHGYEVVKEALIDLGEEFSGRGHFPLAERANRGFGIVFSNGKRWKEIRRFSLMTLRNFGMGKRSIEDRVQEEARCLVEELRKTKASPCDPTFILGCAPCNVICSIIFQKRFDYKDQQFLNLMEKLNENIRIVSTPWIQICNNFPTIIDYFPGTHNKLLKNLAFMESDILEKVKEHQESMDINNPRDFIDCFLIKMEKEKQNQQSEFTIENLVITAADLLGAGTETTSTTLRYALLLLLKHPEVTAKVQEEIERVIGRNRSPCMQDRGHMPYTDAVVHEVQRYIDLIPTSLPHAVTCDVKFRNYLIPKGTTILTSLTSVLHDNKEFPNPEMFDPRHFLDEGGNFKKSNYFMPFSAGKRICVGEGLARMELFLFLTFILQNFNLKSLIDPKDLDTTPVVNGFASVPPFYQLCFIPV

As to `COC(=O)c1ccccc1OC`, the Potency result in experiment [1], in experiment [2], in experiment [3] and in [4] was “inactive” throughout.
`CC(=O)O[C@]1(C(C)=O)CC[C@@H]2[C@@H]3C[C@H](C)C4=CC(=O)CC[C@]4(C)[C@H]3CC[C@@]21C`: the Potency result in experiment [1], in [2], in experiment [3] and in [4] was “inactive” in each case.
Take `CC(C)c1cccc(O)c1`: the Potency result in experiment [1], in experiment [2], in experiment [3] and in experiment [4] was “inactive” each time.
For `c1cncc([C@@H]2CCCCN2)c1`, the result in experiment [5], in experiment [7] and in [10] was inactive. Further, the activity change, negative = inhibition is -6.22% (inactive) in experiment [6], -0.77% (inactive) in experiment [13] (at 25.7 µM (top of the series)) and -0.69% (inactive) in [13] (at 57.5 µM (top of the series)). The Potency in experiment [8] was > 20.6 µM (inactive) and > 46 µM (inactive); in [9], > 20.6 µM (inactive) and > 46 µM (inactive); in [12], 2 µM (active). In addition, the Potency entry in experiment [11], in experiment [14] and in experiment [15] was “inactive” in each case. For the same compound, the max response in [13] (measured here: cell count channel max response) is -8.06% and -15.1%; in experiment [13] (measured here: lipid channel max response), -8.76% and -13.6%.
